# Inconclusive results are not listed. Entries that show only a call come without a potency. The source made the active and inactive calls. Calls follow the shape of the dose curve; as a rule, active = well fitted curve in the direction sought with a large enough effect; inconclusive = small, poorly fitted or top-dose-only effect, or another doubt; inactive = no such curve, though single readings can be large; an effect the other way counts as inactive or inconclusive.
# What was measured:
# [1] = target: Aldehyde dehydrogenase, mitochondrial (Homo sapiens) (UniProt P05091); experiment: qHTS for Inhibitors of the Aldehyde Dehydrogenase Family (ALDH2) Primary screen (AID 2061308); conditions: ALDH2 enzyme inhibition qHTS, 1536-well; series mostly up to 56 µM; also: nearly all actives have a fitted effect of over 55% in size
# [2] = target: Retinaldehyde dehydrogenase 3 (Homo sapiens) (UniProt P47895); experiment: qHTS for Inhibitors of the Aldehyde Dehydrogenase Family (ALDH1A3) Primary screen (AID 2061315); conditions: ALDH inhibition qHTS; series mostly up to 56 µM
Compound,Potency [1],Potency [2]
O=C(CSc1nc(-c2ccc(F)cc2)nc2c1Cc1ccccc1O2)Nc1ccc(F)cc1,inactive,inactive
Cc1cc2c(s1)c1cnn(Cc3ccc(F)cc3F)c(=O)c1n2C,inactive,inactive
CC(C)C[C@@H]1NC(=O)[C@@H](Cc2ccccc2)NC(=O)C(CCCCCC(=O)C2CO2)NC(=O)[C@@H]2CCCCN2C1=O (some centres undefined),inactive,inactive
COc1ccc(C2Nc3ccccc3C(=O)N2Cc2ccco2)cc1COc1c(C(C)C)cccc1C(C)C (centres undefined),inactive,inactive
Cc1ccc(OCCn2c(CCNC(=O)c3ccc(F)cc3F)nc3ccccc32)cc1,inactive,inactive
N#Cc1nc(Nc2ccc(Br)cc2)nc(NC2CCCC2)n1,inactive,inactive
O=C(Nc1ccc2ccccc2c1)Nc1nnc(-c2ccccc2)s1,inactive,inactive
CCN1CCN(C(=O)CCN(CC(C)C)c2nc(-c3cccs3)nc3ccccc23)CC1,inactive,inactive
O=C(O)c1ccccc1-c1noc(-c2ccccc2F)n1,inactive,inactive
O=C1c2ccccc2C(=O)N1c1cccnc1,inactive,inactive
C=CCNc1oc(-c2ccc(-c3ccccc3)cc2)nc1C#N,inactive,inactive
Cc1cc2c(s1)c1cnn(Cc3ccc(C(F)(F)F)cc3F)c(=O)c1n2C,inactive,inactive
CCOC(=O)c1csc(-n2nc(-c3ccc(F)c(F)c3)c(Cc3ccc(S(N)(=O)=O)cc3)c2N)n1,inactive,inactive
COc1ccc(C(=O)O[C@H]2C=COC=C3C=C4C(=O)N(C)C(=S)C(=O)N4[C@@H]32)cc1Oc1cc(C=O)ccc1O,inactive,inactive
C=CCSc1nnc(-c2cccc3ccccc23)o1,inactive,inactive
O=C(Nc1ccc(Cl)cc1)Nc1nnc(-c2ccncc2)s1,inactive,inactive
Cc1csc(CNc2ncnc3ccc(-c4ccc5c(ccn5C)c4)cc23)c1,inactive,inactive
Cc1ccc(S(=O)(=O)N(C)c2ccccc2C(=O)Nc2nc(-c3ccccc3)cs2)cc1,inactive,inactive
O=C(Nc1ccc(Cl)c(Cl)c1)Nc1nnc(-c2cccnc2)s1,inactive,inactive
CCCn1c(C)nc2c(N(CCN(CC)CC)CCN(CC)CC)nc(C)nc21,inactive,inactive
O=C(NCCc1nc2ccccc2n1CCOc1ccccc1[N+](=O)[O-])C1CCCCC1,inactive,inactive
O=S(=O)(Nc1nc(-c2ccccc2C(F)(F)F)nc2ccccc12)c1ccc(-c2ccnc(C(F)(F)F)c2)cc1,inactive,inactive
O=C(Nc1cccc(C(F)(F)F)c1)c1cccs1,inactive,inactive

Compound,Potency [1],Potency [2]
Cc1nc(N2CCOCC2)c2nc(-c3ccccc3)n(CCCN3CCCCC3C)c2n1 (centres undefined),inactive,inactive
S=C(NCCCc1cnc[nH]1)NCCCN(Cc1ccc(Cl)cc1)c1ccc(Br)cn1,inactive,inactive
C=C1C(=O)O[C@H]2/C=C(/C)[C@@H](OC(C)=O)C/C=C(\C)C[C@@H](OC(=O)/C(=C/C)COC(=O)/C(=C/C)CO)[C@@H]12,inactive,inactive
COc1ccc(C2Nc3ccccc3C(=O)N2Cc2cccnc2)cc1COc1c(C)cc(NC(C)=O)cc1C (centres undefined),inactive,inactive
COc1cc(O)c(C(CC(=O)N2CCC(Cc3ccccc3)CC2)c2ccc3c(c2)OCO3)c(OC)c1 (centres undefined),inactive,inactive
Cc1ccnc(NC(=O)N2CCN(c3cccc(C(F)(F)F)c3)CC2)c1,inactive,inactive
O=C(OCC#CCSc1nnc(-c2cccc3ccccc23)o1)c1cccc(C(F)(F)F)c1,inactive,inactive
C[C@H](Oc1cc(-n2cnc3ccc(CN4CCN(C)CC4)cc32)sc1C(N)=O)c1ccccc1C(F)(F)F,inactive,inactive
CCc1ccc2oc(NC3=NC(c4[nH]ncc4Cl)C4=C(CCCC4=O)N3)nc2c1 (centres undefined),inactive,inactive
CCN(Cc1ccccc1)c1ccc(Br)cn1,inactive,inactive
Cc1csc(CNc2ncnc3ccc(-c4ccc5c(c4)OCO5)cc23)n1,inactive,inactive
CCNC(=O)c1ccc(-c2ccc3ncnc(NCc4nc(C)cs4)c3c2)o1,inactive,inactive
COc1ccccc1S(=O)(=O)Nc1ccc2c(c1)CN(C)C(=O)N2,inactive,inactive
CCCn1c(C)nc2c(NCCCN(CC)CC)nc(C)nc21,inactive,inactive
CCOC(=O)c1ccoc1-c1ccc2ncnc(NCCc3cnc[nH]3)c2c1,inactive,inactive
Cc1cccc(CNc2ccnc(-c3ccccc3F)n2)c1,inactive,inactive
O=C1CCc2cc(S(=O)(=O)Nc3ccc(F)c(Cl)c3)ccc2N1,inactive,inactive
CC1CCC2C(C)(C)C(O)CCC2(C)C12Cc1c(O)cc3c(c1O2)CN(C(CCCN=C(N)N)C(=O)O)C3=O (centres undefined),inactive,inactive
CCOc1ccc(CCNC(=O)c2cc3ccccc3n2Cc2cc(C)cc(C)n2)cc1OCC,inactive,inactive
CCOc1ccc(C(=O)Oc2ccc(-c3nc4ccccc4[nH]3)cc2)cc1[N+](=O)[O-],inactive,inactive
O=S(=O)(c1ccccc1)N1CCN(S(=O)(=O)c2ccc3c(c2)OCCO3)CC1,inactive,inactive
COc1cc(OC)cc(C2=Nn3c(nnc3-c3cccc(OC)c3)SC2)c1,inactive,inactive
Cc1ccc(OCCn2c(CCNC(=O)c3ccccc3Br)nc3ccccc32)cc1,inactive,inactive

Compound,Potency [1],Potency [2]
CCCn1c(C)nc2c(NCCCN3CCCCC3C)nc(C)nc21 (centres undefined),inactive,inactive
CC(Nc1nc(-c2ccccc2C(F)(F)F)nc2ccccc12)c1ccc(-c2cccc(C(F)(F)F)c2)cc1 (centres undefined),inactive,inactive
O=C(O)c1ccc2c(c1)C(=O)N([C@H](Cc1ccc(-c3ccccc3)cc1)C(=O)O)C2=O,inactive,inactive
CCOC(=O)CCCC(=O)Nc1ncnc2c1C(c1ccccc1)c1c(ccc3ccccc13)O2 (centres undefined),inactive,inactive
COc1ccc(C2c3c(ncn(Cc4ccccc4)c3=N)Oc3ccc4ccccc4c32)cc1OC (centres undefined),inactive,inactive
CN(CCC1CCCO1)c1ncnc2ccc(-c3ccc4c(c3)OCO4)cc12 (centres undefined),inactive,inactive
COC(=O)C12C(=O)C(C)=C(O)C1(C)C(C)=CC1C3(CO)CCC(O)C(C)(C)C3CCC12C (centres undefined),inactive,inactive
CN(Cc1ccco1)c1ncnc2ccc(-c3cccc(Cl)c3)cc12,inactive,inactive
CCOc1ccc(CCNC(=O)c2ccnn2Cc2cccc(C)c2)cc1OCC,inactive,inactive
Cc1cc(F)ccc1S(=O)(=O)Nc1cnccc1C(=O)Nc1nc(-c2ccccc2)cs1,inactive,inactive
Cc1cccc(-n2cnc3cc(C(=O)NC4CCCC4)ccc32)c1,inactive,inactive
O=C(NCCc1nc2ccccc2n1CCOc1cccc([N+](=O)[O-])c1)C1CCCCC1,inactive,inactive
CC(C)(C)OC(=O)N[C@@H](Cc1ccc(O[S+](=O)([O-])c2cccc3cnccc23)cc1)C(=O)Nc1ccc(-c2ccccc2)cc1,inactive,inactive
O=C1c2ccccc2NC(c2ccccc2O)N1Cc1ccccc1 (centres undefined),inactive,inactive
Cc1cnc(NC(=O)c2ccc(-c3cccc([N+](=O)[O-])c3)o2)s1,inactive,inactive
N#Cc1cc(NC(=O)Nc2nnc(-c3ccncc3)s2)ccc1Cl,inactive,inactive
COC(=O)[C@H](Cc1ccc(O[S+](=O)([O-])c2cccc3cnccc23)cc1)N(C)[S+](=O)([O-])c1ccc2cnccc2c1,inactive,inactive
COC(=O)c1ccccc1S(=O)(=O)Nc1cc(=O)c2ccccc2[nH]1,inactive,inactive
COc1ccc(N2C(=O)c3ccccc3C2=O)cc1,inactive,inactive
Cc1nc(NCc2ccccc2)c2nc(-c3ccccc3)n(C3CCN(Cc4ccccc4)C3)c2n1 (centres undefined),inactive,inactive
COc1ccc(CN(Cc2ccccc2)C(=O)c2ccccc2O)cc1COc1ccc(NC(C)=O)cc1,inactive,inactive

# From PubChem BioAssay (NCATS)
